Compounds with a hit are over-represented: about 6.3% of the library has one in this group of screens.
Gal4-VP16 FLuc = VP16 counterscreen qHTS for inhibitors of ROR gamma transcriptional activity; Drosophila S2 Gal4-VP16 UAS-luciferase, luminescence, 20 h; Potency, µM (doses to about 53.6 µM), without a hit: at the highest dose activity, negative = inhibition, hits mostly inhibitors; 310,000 compounds, 3.5% hits; AID 2546, 2010;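 also: Gal4-VP16 expression switched on by copper sulfate through the metallothionein promoter; % is scaled to controls: 0 for no effect and ±100 for the full control effect; nearly all actives have a fitted effect of over 50% in size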
ATXN2 expr inh = Primary qHTS for Inhibitors of ATXN expression; HEK-293 ATXN2-luciferase reporter, luminescence, 24 h; Potency, µM (titrated, usually from 57 µM), without a hit: at the top dose activity change, negative = inhibition, hits mostly inhibitors; 360,000 compounds, 0.72% hits; also: % is scaled to controls: 0 for no effect and ±100 for the full control effect; nearly all actives have a fitted effect of over 55% in size
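ATXN2-luciferase reporter cells (luciferase flanked by upstream and downstream ATXN2 gene portions) were treated 24 h at 37 °C with compounds at up to 57 uM. SteadyGlo luminescence gave expression; GF-AFC fluorescence gave viability.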
RORgamma inh = qHTS for inhibitors of ROR gamma transcriptional activity; Nuclear receptor ROR-gamma (Mus musculus), P51450; Drosophila S2 Gal4-RORgamma UAS-luciferase reporter, 20 h; Potency, µM (highest dose often 53.6 µM), for the others: top-dose activity change, negative = inhibition, hits mostly inhibitors; 310,000 compounds, 5.4% hits; AID 2551, 2010; also: % is scaled to controls: 0 for no effect and ±100 for the full control effect; nearly all actives have a fitted effect of over 60% in size
Target sequence (P51450 whole entry, looked up, the tested form may be a part): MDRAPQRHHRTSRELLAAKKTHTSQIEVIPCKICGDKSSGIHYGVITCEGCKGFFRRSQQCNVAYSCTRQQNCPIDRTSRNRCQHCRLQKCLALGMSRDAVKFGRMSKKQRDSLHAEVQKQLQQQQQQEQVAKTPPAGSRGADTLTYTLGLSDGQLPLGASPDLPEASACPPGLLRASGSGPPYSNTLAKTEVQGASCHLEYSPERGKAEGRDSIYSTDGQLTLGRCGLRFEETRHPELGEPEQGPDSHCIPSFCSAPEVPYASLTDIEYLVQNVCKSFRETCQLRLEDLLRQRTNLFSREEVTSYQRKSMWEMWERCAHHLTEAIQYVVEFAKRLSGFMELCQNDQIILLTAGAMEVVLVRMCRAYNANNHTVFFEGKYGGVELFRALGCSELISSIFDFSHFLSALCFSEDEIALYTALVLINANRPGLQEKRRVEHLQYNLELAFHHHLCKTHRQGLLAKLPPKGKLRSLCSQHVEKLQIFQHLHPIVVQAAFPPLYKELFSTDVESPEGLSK
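A Gal4/UAS one-hybrid system in insect cells: metallothionein-promoter Gal4–ROR gamma fusion plus Photinus luciferase reporter. Copper sulfate 700 uM final, 20 hr ambient incubation, luminescent detection after 10 min with reagent.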
HepG2 viability = qHTS for Inhibitors of TGF-b: Cytotox Counterscreen; HepG2 CAGA-GFP viability, ATP luminescence, 18 h; Potency, µM (top dose mostly 46.1 µM), without a hit: top-dose activity change, negative = cytotoxicity, hits mostly cytotoxic; 410,000 compounds, 0.76% hits; AID 588856, 2011
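HepG2 CAGA-GFP cells (1000/well, DMEM with 1% FBS) received compound, then TGF-beta at 500 pg/mL final, and were incubated 18 hours at 37 degrees C. Viability was read by CellTiter-Glo luminescence. Media-only wells were set as complete cell-killing and DMSO as no toxicity.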
TGFb SMAD3 inh = qHTS for Inhibitors of TGF-b; 410,000 compounds, 1.2% hits; HepG2 CAGA-GFP TGF-b/SMAD3 reporter, GFP fluorescence, 18 h; TGF-beta stimulated, 500 pg/mL final; AID 588855, 2011; Potency, µM (series often up to 46.1 µM), inactives show at the highest dose activity, negative = inhibition, actives largely listed as inhibitors; also: % is scaled to controls: 0 for no effect and ±100 for the full control effect; nearly all actives have a fitted effect of over 65% in size
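Inhibition of TGF-beta-driven CAGA-GFP reporter expression in HEPG2 cells is measured by cellular GFP fluorescence after 18 h stimulation with 500 pg/mL recombinant TGF-beta in 1% FBS medium at 37 degrees C.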
S2 tox = Viability Counterscreen for Primary qHTS for Inhibitors of ATXN expression | S2 cells (HEK-293 line with an ATXN2-luciferase reporter) viability, CellTiter-Fluor protease fluorescence, 24 h | Potency, µM (doses to about 56.7 µM), actives largely listed as cytotoxic | 400,000 compounds, 0.49% hits | AID 651635, 2014; also: nearly all actives have a fitted effect of over 40% in size
Starred values were filed as active, the others as inactive; i = inactive; ? = inconclusive; · = not tested or not shown. Calls follow the shape of the dose curve; as a rule, active = well fitted curve in the direction sought with a large enough effect; inconclusive = small, poorly fitted or top-dose-only effect, or another doubt; inactive = no such curve, though single readings can be large; an effect the other way counts as inactive or inconclusive. Potency is read from the fitted curve at half-maximal effect.

SMILES	Gal4-VP16 FLuc	ATXN2 expr inh	RORgamma inh	HepG2 viability	TGFb SMAD3 inh	S2 tox
O=c1c2cc(Br)ccc2nc(-c2cccc(C(F)(F)F)c2)n1O	20µM*	?	3.55µM*	14.1µM*	?	?
Cc1cccc(C(=O)Nc2nc(-c3ccc(Br)cc3)ns2)c1	·	·	·	-10.2%	-27.5%	·
COc1ccc(-n2c(SCC#N)nc3ccccc3c2=O)cc1	11.7%	-22.4%	-10.4%	-5.0%	8.6%	i
CN(C)C(CNC(=S)Nc1ccc(Cl)cc1)c1cccnc1 (stereo not drawn)	5.4%	-12.3%	9.2%	-8.9%	0.4%	i
C=C1c2cccc(OC)c2O[C@H](C(=O)OCC)[C@@H]1CC(CC)CCCC (stereo partly drawn)	?	-22.5%	39.9%	-23.3%	?	i
CN(C(=S)Nc1ccc(F)cc1)C(c1ccccc1)c1ccccc1	?	-9.7%	11.2µM*	-37.5%	?	i
CNS(=O)(=O)c1cccc(C(=O)OCC(=O)Nc2ccc(-c3nc4ccc(C)cc4s3)cc2)c1	?	-37.3%	0.224µM*	0.4%	2.4%	i
CCN(CC)S(=O)(=O)c1ccc(NC(=O)c2ccc3c(=O)n4c(nc3c2)CCCCC4)cc1	·	22.4µM*	·	-32.4%	?	·
COc1cc(NC(=O)C2CCN(S(=O)(=O)c3c(C)noc3/C=C/c3cccs3)CC2)cc(OC)c1	·	·	·	-28.1%	?	·
COc1cc(C(=O)NC(=S)Nc2ccccc2N2CCCC2)cc(OC)c1OC	3.98µM*	-8.6%	4.47µM*	-19.7%	-28.4%	i
CCCCOC(=O)c1ccc(NC(=O)c2cc(-c3ccccc3)on2)cc1	·	7.7%	·	5.4%	-14.7%	i
CCc1nc2cc(NC(=O)C3(C)CCCN(C(C)=O)C3)ccc2o1 (stereo not drawn)	·	20.6%	·	5.5%	-6.4%	i
COC(=O)c1ccc(Nc2ncnc3c2cnn3-c2cccc(C)c2)cc1	-0.4%	7.3%	9.7%	2.0%	16.8%	i
CCCCC(=O)NC(=S)NNC(=O)CCc1ccccc1	-6.8%	-14.1%	11.2µM*	-13.0%	8.8%	i
CCN=c1scc(-c2ccccc2)n1/N=C/c1ccccn1	7.94µM*	?	4.47µM*	-35.3%	-27.6%	?
CC1CCCN(C(=O)c2ccc3c(=O)n(Cc4ccc5c(c4)OCO5)c(=S)[nH]c3c2)C1 (stereo not drawn)	?	-12.2%	7.94µM*	-16.8%	-17.1%	i
O=C(NCc1ccc(F)cc1)c1cc(C2CCCCN2C(=O)OCCF)on1 (stereo not drawn)	·	0.3%	·	2.3%	10.1%	i
COc1ccc(Cl)cc1NC(=O)C/C(C)=N/NC(=O)Cc1ccccc1	-9.1%	·	?	-3.8%	-9.9%	i
Cc1cccc(NC(=O)c2ccc([N+](=O)[O-])s2)n1	?	·	6.4%	-103.9%	14.1µM*	i
CC(=O)N1CCc2cc(S(=O)(=O)Nc3cccc(C(F)(F)F)c3)ccc21	5.01µM*	?	?	-5.6%	-8.7%	i
Fc1ccccc1NC(=S)NNc1ncc(C(F)(F)F)cc1Cl	15.8µM*	?	?	-37.8%	?	i
CC1(C)C(O)=C(c2nc3ccccc3[nH]2)C(=N)N1c1ccccc1	11.2µM*	-0.1%	1.78µM*	-5.9%	-10.8%	i
NNc1ncnc2c1cnn2-c1ccccc1	?	-29.0%	11.2µM*	-31.6%	?	i
COC(=O)c1c(OCc2cccnc2)cc(=O)n2c1CCN(C(=O)c1cccc(N(C)C)c1)CC2	·	·	·	·	·	i
COc1ccc(-c2nnc(SCC(=O)NCC3CCCO3)o2)cc1 (stereo not drawn)	?	1.0%	12.6µM*	-2.2%	47.3%	i
SMILES	Gal4-VP16 FLuc	ATXN2 expr inh	RORgamma inh	HepG2 viability	TGFb SMAD3 inh	S2 tox
Cc1ccc(C)c(N2CCN(C(=O)CCCN3C(=S)NC(C)(C)CC3C)CC2)c1 (stereo not drawn)	4.47µM*	?	5.62µM*	-34.2%	?	?
O=c1c2c([N+](=O)[O-])cc([N+](=O)[O-])cc2sn1-c1ccc(Br)cc1	10µM*	-0.1%	8.91µM*	-0.5%	0.0%	i
S=C(NCc1ccccc1)NC1CCSc2ccccc21 (stereo not drawn)	-4.0%	-15.7%	-23.0%	-28.4%	12.6µM*	i
O=C(CCCOc1ccc(Br)cc1)NNC(=O)c1ccncc1	·	9.8%	·	9.9%	-4.4%	i
COc1ccc(-c2nc3ccccc3c(=O)n2O)cc1	?	3.7%	12.6µM*	2.2%	-12.4%	i
O=C(NC1CCCCC1)c1c[nH]c2ccc(S(=O)(=O)Nc3ccccc3F)cc2c1=O	·	7.1%	·	-28.5%	-19.9%	i
CCOC(=O)C1=CN(Cc2cccc(F)c2)S(=O)(=O)NC1c1ccc2ccccc2c1 (stereo not drawn)	·	-15.2%	·	-11.1%	12.6µM*	i
CCCCC(=O)NC(=S)NNC(=O)CC#N	-0.2%	0.4%	?	9.7%	6.8%	i
COc1ccccc1CCNC(=O)C1CC(=O)N(c2ccccc2F)C1 (stereo not drawn)	·	·	·	4.4%	-1.1%	i
CC(CNC(=O)c1cc2cc(S(=O)(=O)N3CCCCC3)ccc2n1C)c1ccccc1 (stereo not drawn)	·	·	·	-10.3%	?	·
CCOC(=O)C1=C(C)NC(=S)N(C=O)C1c1ccccc1 (stereo not drawn)	?	-9.8%	11.2µM*	4.8%	0.6%	i
COc1cc(CN2CCCC(n3cc(C(=O)N4CCCC4)nn3)C2)cc(OC)c1 (stereo not drawn)	·	·	·	·	·	i
Cc1cncc2cccc(S(=O)(=O)N3CCCN(C(=O)CN)C[C@@H]3C)c12	·	10.4%	·	·	·	·
COc1cc(/C=C/C(=O)c2ccc(O)cc2O)ccc1O	-23.7%	·	?	·	·	·
CC1(C)Cc2ccccc2C(C(=O)c2ccccc2)=N1	2.8%	-18.0%	7.94µM*	1.3%	5.8%	i
Cc1cc(Br)cn2c(CC(C)(C)C)c(-c3cccc(Cl)c3)nc12	·	6.9%	·	-33.7%	?	i
Cn1cc(-c2ccc3nnc(C(F)(F)c4ccc5ncccc5c4)n3n2)cn1	·	-23.1%	·	·	·	·
COc1ccc(NCC(=O)N/N=C/c2ccc3c(c2)OCCO3)cc1	-6.4%	13.4%	0.126µM*	-6.9%	0.2%	i
